From PubChem BioAssay
Shown are actives, neighbours in structure and some others; about 12% of the full set was active somewhere.
BAZ2B block: blocks human BAZ2B | AlphaScreen BAZ2B-H3K14Ac peptide displacement | actives 4.4% (n = 360,000) | Potency, µM (highest dose often 114 µM), inactives show at the highest dose activity change, negative = inhibition, most hits filed as inhibitors; further: on the % scale 0 is the no-effect control and ±100 the full control effect; nearly all actives have a fitted effect of over 60% in size
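AlphaScreen luminescence quantifies BAZ2B engagement of H3K14Ac peptide; the protein and biotinylated peptide are both at 50 nM final, buffer PBS pH 7.4 with 0.01% Tween-20, all steps at room temperature.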
G9a block: inhibitors of human histone lysine methyltransferase G9a | Potency, µM (top dose mostly 102 µM), without a hit: at the highest dose activity, negative = inhibition, most hits filed as inhibitors | G9a H3K9 monomethylation, AlphaScreen, 2 h | AID 504332 | actives 8.8% (n = 350,000) | Q96KQ7; further: on the % scale 0 is the no-effect control and ±100 the full control effect; nearly all actives have a fitted effect of over 75% in size
Target sequence (Q96KQ7 913-1193 limits assumed): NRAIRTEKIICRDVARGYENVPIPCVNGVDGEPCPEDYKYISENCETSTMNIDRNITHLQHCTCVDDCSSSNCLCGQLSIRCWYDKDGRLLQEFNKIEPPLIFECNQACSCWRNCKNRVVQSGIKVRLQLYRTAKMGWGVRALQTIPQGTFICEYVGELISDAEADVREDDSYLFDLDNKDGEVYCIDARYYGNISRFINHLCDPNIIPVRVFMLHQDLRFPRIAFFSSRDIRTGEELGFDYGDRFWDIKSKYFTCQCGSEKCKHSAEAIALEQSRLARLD
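Step 1: enzyme (final 20 nM) with compound, 15 min RT. Step 2: substrate peptide 500 nM and SAM 20 uM, 2 h RT. Step 3: anti-H3K9me1 antibody and AlphaScreen beads, 10 min, then plate read.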
JMJD2A Tudor: inhibitors of human JMJD2A Tudor domain | Potency, µM (series often up to 114 µM), for the others: at the top dose activity change, negative = inhibition, usual class: inhibitors | AID 504339 | O75164 | actives 4.4% (n = 390,000) | AlphaScreen JMJD2A-Tudor / H3K4me3 peptide binding; further: on the % scale 0 is the no-effect control and ±100 the full control effect; nearly all actives have a fitted effect of over 50% in size
Sfp PPTase inh: blocks B. subtilis Sfp PPTase activity; Potency, µM, without a hit: largest response in the series, negative = inhibition, actives largely listed as inhibitors; Biochemical Sfp PPTase activity, qHTS; actives 3.5% (n = 310,000); Q9F4F7;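 further: the enzyme is Sfp with the accession as filed and its product quenches rhodamine fluorescence; 0% = enzyme reaction without inhibitor and -100% = no enzyme wells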
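Reaction rates are the 30-min fluorescence difference (ex 525, em 598 nm) in wells containing 15 nM Sfp, 5 uM rhodamine-CoA and 12.5 uM BHQ-2-YbbR at pH 7.6 with 10 mM MgCl2.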
HP1b binding inh: HP1-beta chromodomain-methylated histone interaction inhibition | P83916 | actives 0.56% (n = 390,000) | Potency, µM (top dose mostly 114 µM), without a hit: at the highest dose activity change, negative = inhibition, usual class: inhibitors | AlphaScreen HP1-beta / biotin-H3K9me3 peptide binding; further: nearly all actives have a fitted effect of over 70% in size
Target sequence (P83916 whole entry, looked up): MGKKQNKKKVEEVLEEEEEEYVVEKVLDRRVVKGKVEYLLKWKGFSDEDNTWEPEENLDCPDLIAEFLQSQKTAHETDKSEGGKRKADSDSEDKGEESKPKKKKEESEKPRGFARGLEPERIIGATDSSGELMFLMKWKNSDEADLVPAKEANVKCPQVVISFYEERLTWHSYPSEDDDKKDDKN
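HP1-beta protein (50 nM final) preincubated 30 min at room temperature with biotinylated H3(1-18)K9me3 peptide (50 nM) in PBS pH 7.4, 0.01% Tween-20, then compound added for 30 min. AlphaScreen streptavidin donor/nickel chelate acceptor beads (10 ug/mL final), 30 min dark, luminescence read.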
L3MBTL1 inh: inhibitors of human L3MBTL1. Q9Y468. AlphaScreen L3MBTL1–H3K9me1 peptide binding. Potency, µM (doses to about 57.1 µM), inactives show top-dose activity, negative = inhibition, hits mostly inhibitors. actives 0.66% (n = 230,000). AID 485360; further: on the % scale 0 is the no-effect control and ±100 the full control effect; nearly all actives have a fitted effect of over 60% in size
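AlphaScreen proximity signal between nickel-chelate acceptor and streptavidin donor beads (final 10 ug/mL) reports binding of 50 nM L3MBTL1 to 75 nM biotin-H3 K9me1 peptide; complex incubated with compounds 30 min at room temperature; cefsulodin titration as control.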
* marks the source's active call; other numbers are inactive results; [ ] = remark or other dose. The call rests on the fitted dose curve; in most records, active means well fitted curve in the direction sought with a large enough effect; inconclusive means small, poorly fitted or top-dose-only effect, or another doubt; inactive means no such curve, though single readings can be large; an effect the other way counts as inactive or inconclusive. Potency means the concentration at half of the fitted maximal effect.

Screening CN1CCN(Cc2ccc(OCc3ccccc3)cc2)CC1 returned BAZ2B block -30%, G9a block 6%[59 µM], JMJD2A Tudor -22%, Sfp PPTase inh 3%, HP1b binding inh 34% and L3MBTL1 inh -4%.
`CCOc1ccc(-n2c(SCC(=O)Nc3cccc(Cl)c3)nc3c(oc4ccccc43)c2=O)cc1` gave BAZ2B block 2%, G9a block -5%[59 µM], JMJD2A Tudor -18% and HP1b binding inh 14%.
`COCCn1c(SCC(=O)Nc2cc(C)cc(C)c2)nnc1C(C)C` gave BAZ2B block -1%, G9a block 1%, JMJD2A Tudor -3%, Sfp PPTase inh 6%, HP1b binding inh 44% and L3MBTL1 inh -4%.
`COc1ccccc1CCC(=O)Nc1ccc(S(=O)(=O)Nc2nccs2)cc1` gave BAZ2B block -4%, G9a block 23%[2.33 µM], JMJD2A Tudor -9%, HP1b binding inh 20% and L3MBTL1 inh 6%.
For O=C(COC(=O)c1cccc(C(=O)OCC(=O)NC2CCCCC2)n1)NC1CCCCC1 the results were BAZ2B block 12%, G9a block 50µM*, JMJD2A Tudor inconclusive, Sfp PPTase inh 11%, HP1b binding inh 29% and L3MBTL1 inh 15%.
For O=[N+]([O-])c1cccnc1Oc1ccc(F)cc1 the results were BAZ2B block -25%, G9a block -27%, JMJD2A Tudor -14%, Sfp PPTase inh 13%, HP1b binding inh -26% and L3MBTL1 inh -2%.
Cc1c(NC(=O)Nc2ccc([N+](=O)[O-])cc2)c(=O)n(-c2ccccc2)n1C was read as BAZ2B block -3%, G9a block 18%, JMJD2A Tudor 16µM*, Sfp PPTase inh 6% and HP1b binding inh 13%.
`CCCN(CCC)c1nn2c(=O)c(C(=O)NCc3cccc(OC)c3)cnc2s1` gave BAZ2B block -4%, G9a block 20%[59 µM], JMJD2A Tudor -4% and HP1b binding inh 10%.
Screening Cc1ccc(NC(=O)Cn2cc(S(=O)(=O)Cc3ccc(F)cc3)c3ccccc32)cc1Cl returned BAZ2B block 50µM*, G9a block -50%[59 µM], JMJD2A Tudor 56µM* and HP1b binding inh -30%.
COc1ccccc1-c1nc2c3ccccc3nc(=S)n2[nH]1 was read as BAZ2B block -2%, G9a block inconclusive, JMJD2A Tudor -25%, Sfp PPTase inh 45µM* and HP1b binding inh -5%.
Screening Nc1c(C(=O)Nc2cccc(C(=O)O)c2)sc2nc3c(cc12)CCCC3 returned BAZ2B block -4%, G9a block 45µM*, JMJD2A Tudor -23%, Sfp PPTase inh 20% and HP1b binding inh 35%.
For Cc1cccc(C(=O)Nc2nnc(S(=O)(=O)N3c4ccccc4CC3C)s2)c1 (stereo not given) the results were BAZ2B block inconclusive, G9a block -30%[59 µM], JMJD2A Tudor -23% and HP1b binding inh 15%.
Screening CCN(c1ccccc1)S(=O)(=O)c1ccc(C(=O)N(CCCN(C)C)c2nc3cc4c(cc3s2)OCO4)cc1 returned BAZ2B block -37%, G9a block 40µM*, JMJD2A Tudor 40µM*, Sfp PPTase inh inconclusive and HP1b binding inh inconclusive.
Screening CCOc1ccc(-c2cccc(NS(=O)(=O)c3c(C)cc(C)cc3C)c2)nn1 returned BAZ2B block -17%, G9a block -5%[59 µM], JMJD2A Tudor -19% and HP1b binding inh 15%[57 µM].
`Cc1ccc(-c2ccc(CCC(=O)O)n2-c2ccc(C(C)C)cc2)cc1` gave BAZ2B block 40µM*, G9a block 16µM*, JMJD2A Tudor inconclusive and HP1b binding inh inconclusive.
`CC(=O)C1=C(O)C(=O)N(c2ccc(O)cc2)C1c1ccc(Cl)cc1` (stereo not given) gave BAZ2B block -19%, G9a block 71µM*, JMJD2A Tudor -25%, Sfp PPTase inh 12% and HP1b binding inh 11%.
